# High-throughput results deposited in PubChem by National Center for Advancing Translational Sciences (NCATS).
# D1 antagonist: Antagonist of Human D 1 Dopamine Receptor: qHTS. D(1A) dopamine receptor (Homo sapiens), P21728. HEK293 TREx D1 cells, calcium flux, dopamine EC80; hits give low values. activity change, negative = inhibition, % at 10 µM. 3.2% of 360,000 active; in the data active = activity change below about -30%
# Target sequence (P21728 whole entry, looked up): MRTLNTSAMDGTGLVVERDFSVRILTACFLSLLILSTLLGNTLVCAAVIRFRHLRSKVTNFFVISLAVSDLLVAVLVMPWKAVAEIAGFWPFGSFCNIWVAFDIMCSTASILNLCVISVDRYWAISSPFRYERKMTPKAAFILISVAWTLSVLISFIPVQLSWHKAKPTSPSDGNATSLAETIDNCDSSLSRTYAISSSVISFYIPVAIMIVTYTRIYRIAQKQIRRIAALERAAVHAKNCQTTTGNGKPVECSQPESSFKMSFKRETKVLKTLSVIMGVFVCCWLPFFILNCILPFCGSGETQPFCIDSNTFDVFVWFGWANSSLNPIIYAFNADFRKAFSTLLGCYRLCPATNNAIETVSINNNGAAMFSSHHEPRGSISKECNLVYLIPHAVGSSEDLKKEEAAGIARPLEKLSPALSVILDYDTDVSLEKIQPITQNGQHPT
#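 Tetracycline-induced HEK293 Trex D1 cells, force-coupled to calcium, dye-loaded; compounds added and read 180 s, then EC80 dopamine added and calcium flux tracked kinetically another 180 s.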
# D1 ag: Allosteric Agonists of the Human D1 Dopamine Receptor: qHTS; D(1A) dopamine receptor (Homo sapiens), P21728; HEK293 T-REx D1 cells, calcium flux, agonist mode; activation, % at 2 µM; 1% of 360,000 active; AID 504660, 2011
#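 Tetracycline-induced HEK293 TREx D1 cells, force-coupled to calcium signalling, were dye-loaded with a no-wash calcium kit. Compound was pin-added after a 10 s baseline. Fluorescence was read kinetically at 1 cycle/s for 180 s, with calcium rises flagged as agonism.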
# D1 PAM: Potentiators of Human D1 Dopamine Receptor: qHTS; D(1A) dopamine receptor (Homo sapiens), P21728; HEK293 TREx D1 cells, calcium flux, dopamine EC20 potentiation; potentiation, % at 10 µM; 0.036% of 360,000 active; AID 504651, 2011; in the data active = potentiation above about 30%
# TRHR agonist-1: qHTS for Small Molecule Agonists and Allosteric Enhancers of Human TRH Receptor: Primary Screen for Agonists; TRHR cells, calcium flux fluo-8, FDSS agonist mode; 0.18% of 360,000 active; AID 493084, 2011; Thyrotropin-releasing hormone receptor (Homo sapiens), P34981; activation, % at 2 µM
#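 In this calcium-flux screen, cells bearing human TRHR are dye-loaded with fluo-8, baselined for 10 cycles, then exposed to library compounds; positive kinetic calcium responses during the agonist phase mark hits, with TRH as control.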
# TRHR enhancer-1: qHTS for Small Molecule Agonists and Allosteric Enhancers of Human TRH Receptor: Primary Screen for Enhancers. TRHR cells, fluo-8 calcium fluorescence, EC20 TRH enhancement. Thyrotropin-releasing hormone receptor (Homo sapiens), P34981. 0.66% of 360,000 active. AID 493056, 2011. enhancement, % at 2 µM; in the data active = enhancement above about 30%
#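 Enhancer read-out: after compound pinning and an initial kinetic agonist-mode read, an EC20 of TRH (10 nM final) was injected and fluo-8 calcium signal (Ex 480/Em 530) followed at 1 s/cycle for 100 cycles in TRHR-expressing cells.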
# TRHR enhancer-2: qHTS for Small Molecule Agonists and Allosteric Enhancers of Human TRH Receptor: Confirmation Screen for Enhancers. shares compounds with TRHR enhancer-1. TRH receptor cell assay, enhancer confirmation qHTS. activity change, negative = inhibition, % at 46.1 µM. 970 tested, under 10 active; active = well fitted curve in the direction sought with a large enough effect; inconclusive = small, poorly fitted or top-dose-only effect, or another doubt; inactive = no such curve, though single readings can be large; an effect the other way counts as inactive or inconclusive;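 note: compound effect scored on response to added TRH at EC20 of 10 nM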
# TRHR agonist-2: qHTS for Small Molecule Agonists and Allosteric Enhancers of Human TRH Receptor: Confirmation Screen for Agonists | shares compounds with TRHR enhancer-1 | TRHR-expressing cells, agonist activation read-out | Potency, µM (series often up to 46.1 µM), hits mostly activators | 8% of 970 active | AID 493078, 2011; active = well fitted curve in the direction sought with a large enough effect; inconclusive = small, poorly fitted or top-dose-only effect, or another doubt; inactive = no such curve, though single readings can be large; an effect the other way counts as inactive or inconclusive; note: nearly all actives have a fitted effect of over 75% in size
# Hits are given with their value; 0 = inactive; ? = inconclusive; - = not tested or not shown. This is a sample that favours compounds with a hit; in the whole collection about 4.7% have one here. Cut-off read from the data, not from the text of the source, unless noted: active = activation above about 30%; inactive = the rest.
SMILES,D1 antagonist,D1 ag,D1 PAM,TRHR agonist-1,TRHR enhancer-1,TRHR enhancer-2,TRHR agonist-2
CC(C(=O)N1CC2(C)CC1CC(C)(C)C2)N1C(=O)c2ccccc2C1=O (stereo not given),0,0,0,0,45.8,0,0
COc1ccc(NC(=O)CSc2nc3c([nH]c4ccccc43)c(=O)n2-c2ccccc2)c(OC)c1,0,0,0,0,0,-,-
Cc1occc1C(=O)NNC(=O)Nc1ccc(Cl)c(Cl)c1,0,0,0,0,0,-,-
CC(CNC(=O)c1ccccc1Cl)c1ccccc1 (stereo not given),0,0,0,0,0,-,-
Cc1[nH]c2c(C)cccc2c(=O)c1CN1CCCCCC1,0,0,0,0,0,-,-
O=C(CNS(=O)(=O)c1ccc2ccccc2c1)OCc1csc(-c2ccccc2)n1,0,0,0,0,0,-,-
CCOC(=O)C(=O)Nc1ccc(OCc2ccccc2)cc1,0,0,0,0,0,-,-
COCCN(C(=O)CCC(=O)Nc1nccs1)C(C(=O)NCCC(C)C)c1ccc(OC)cc1 (stereo not given),0,0,0,0,0,-,-
CCOc1ccc(-c2cc(C(=O)OC)nc3c2c(=O)n(C)c(=O)n3C)cc1,0,0,0,0,43.2,0,0
Cc1ccc(C)c(S(=O)(=O)N2CCN(C(=O)Cc3c(F)cccc3Cl)CC2)c1,0,0,0,0,0,-,-
CCN(CC(=O)Nc1c(F)cccc1F)C(=O)c1cc(C)nc2ccccc12,0,0,0,0,0,-,-
O=C(CCc1nc2ccccc2s1)OCC(=O)c1ccccc1,0,0,0,0,0,-,-
CC(C(=O)Nc1ccc(F)c(F)c1F)N(C)CCOc1ccccc1 (stereo not given),0,0,0,0,46,0,0
COc1ccc(NC(=O)CNS(=O)(=O)c2ccc(Cl)cc2)cc1,0,0,0,0,44.2,0,0
CNC(=O)C(=O)Nc1c(C)cc(C)cc1C,-36,0,0,0,41,0,0
CCOc1ccc(-c2csc3ncn(-c4ccc(OC)cc4)c(=O)c23)cc1,0,0,0,0,44,0,0
Cc1[nH]c2ccccc2c1C(=O)C(C)OC(=O)c1ccccc1NCCO (stereo not given),0,0,0,0,0,-,-
COc1cccc(/C=N/NC(=O)c2c(C)nc3ccc(Br)cn23)c1O,0,0,0,35.3,0,0,?
C/C(=N\Nc1cc(-c2ccccc2)nc(-c2ccccc2)n1)c1ccc(O)c(C)c1,0,0,0,0,0,-,-
Nc1[nH]nc2nc3ccccc3cc12,0,0,0,0,69,0,0
Nc1nonc1/C(=N/O)N1CCN(CCO)CC1,0,0,0,0,88.0,0,0
O=C(CSc1nc2ccccc2s1)N1c2ccccc2Sc2ccc(C(F)(F)F)cc21,0,0,0,0,58.4,0,0
Cc1coc2cc3oc(=O)c(CC(=O)NCCc4ccccc4)c(C)c3cc12,0,0,0,0,0,-,-
COc1cccc(NS(=O)(=O)c2ccc3c(c2)N(C(C)=O)CCO3)c1,0,0,0,0,103.9,0,0
C=C(C)CCC(C)N1CCC(n2nccc2NC(=O)CCOc2ccccc2)CC1 (stereo not given),0,0,0,0,0,-,-
SMILES,D1 antagonist,D1 ag,D1 PAM,TRHR agonist-1,TRHR enhancer-1,TRHR enhancer-2,TRHR agonist-2
COc1ccccc1CNC(=O)C1CCCN(S(C)(=O)=O)C1 (stereo not given),0,0,0,0,0,-,-
CC(C(=O)c1ccccc1)[n+]1cccc(C(N)=O)c1 (stereo not given),0,0,0,0,41,0,0
CCOC(=O)C1CCN(S(=O)(=O)c2cc(-c3onc(C)c3C)ccc2OC)CC1,0,0,0,0,0,-,-
Cc1ccc(OCc2cc(C(=O)N(C)Cc3cnn(-c4ccccc4C)c3)no2)cn1,0,0,0,0,43,0,0
CCCCn1nnnc1SCC(=O)c1ccc(C)c(C)c1,0,0,0,0,0,-,-
NC(=O)[C@@H]1CCCN1C(=O)[C@@H](Cc1cnc[nH]1)NC(=O)[C@@H]1CCC(=O)N1,0,0,0,84.5,0,0,0.0146µM
COc1ccc(C2C(C(C)=O)=C(C)N=c3s/c(=C/c4ccc5c(c4)OCO5)c(=O)n32)cc1 (stereo not given),0,0,0,38.2,0,0,?
CCCC(=O)Nc1cccc2c1CCCC2,0,0,0,0,49,0,0
O=C(Nc1cc(C(F)(F)F)ccc1N1CCOCC1)C1CC1,0,0,0,0,49,0,0
COc1cccc(-n2cc(C(=O)Nc3cc(C)c(Cl)cc3OC)c3ccccc3c2=O)c1,0,0,0,0,0,-,-
COc1ccc(NS(=O)(=O)c2ccc(N3CCCC3)c(NC(=S)Nc3ccc(SC(F)F)cc3)c2)cc1,-41.9,0,0,0,64.7,0,0
CCCCCn1c(=O)[nH]c2cc(C(=O)NCc3ccccn3)ccc2c1=O,0,0,0,0,0,-,-
N#Cc1c(N)nc(SCC(=O)OCc2ccccc2)c(C#N)c1-c1ccco1,0,0,0,0,65.2,0,0
COc1ccc(-c2cc(C(F)(F)F)n3nc(C(=O)Nc4ccccc4SC)cc3n2)cc1OC,0,0,0,0,0,-,-
COc1ccc(C(=O)NNC(=O)c2cccc(F)c2)cc1,0,0,0,0,45,0,0
O=c1[nH]c(N2CCN(Cc3ccccc3)CC2)nc2c1CCC2,0,0,0,0,41.0,0,0
N#Cc1cccc(NC(=O)Cn2nc(Cc3ccncc3)c3ccccc3c2=O)c1,0,0,0,0,0,-,-
OCCC1CN(Cc2cc3c(cc2Cl)OCO3)CCN1C1CCCC1 (stereo not given),0,0,0,0,53.9,0,0
O=C(N/N=C/c1cc(Cl)cc(Cl)c1O)c1ccncc1,0,68.4,0,40.4,0,?,20.6µM
C(=N\N1CCN(Cc2ccccc2)CC1)/c1ccccc1,0,0,0,0,0,-,-
